Laboratory results: PubChem BioAssay (NCATS)
“And” between values parts separate entries of the source, which are not always exact repeats. Equal entries are not always repeated. Records with an inconclusive call do not appear. The source made the active and inactive calls. Unless noted, calls follow the shape of the dose curve; as a rule, active = well fitted curve in the direction sought with a large enough effect; inconclusive = small, poorly fitted or top-dose-only effect, or another doubt; inactive = no such curve, though single readings can be large; an effect the other way counts as inactive or inconclusive.

Assays:
[1] = Validation of Assay for Modulators of Lamin A Splicing (AID 1459; active = well fitted curve in the direction sought with a large enough effect in the signal ratio; the % refers to the signal ratio;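 also: cells exposed to compound for two days before reading; ratio rise marks activators and ratio drop marks inhibitors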)
How it was run: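 HeLa S3 lamin A-EGFP/DsRed2 stable clone, 600 cells/well, Opti-MEM 2% FBS; compounds by pin tool; 48 hrs, 37 °C/5% CO2; Acumen 488 nm scan, objects 10-100 um; GFP/RFP intensity ratio.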

[2] = molecular target: DNA repair nuclease/redox regulator APEX1 (Homo sapiens) (UniProt P27695); assay: qHTS Validation Assay for Inhibitors of the Human Apurinic/apyrimidinic Endonuclease 1 (APE1) (AID 1705;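 also: TAMRA fluorescence gain over two minutes as APE1 cuts a quenched THF abasic duplex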)
DNA repair nuclease/redox regulator APEX1 (Homo sapiens), sequence (P27695 whole entry, looked up): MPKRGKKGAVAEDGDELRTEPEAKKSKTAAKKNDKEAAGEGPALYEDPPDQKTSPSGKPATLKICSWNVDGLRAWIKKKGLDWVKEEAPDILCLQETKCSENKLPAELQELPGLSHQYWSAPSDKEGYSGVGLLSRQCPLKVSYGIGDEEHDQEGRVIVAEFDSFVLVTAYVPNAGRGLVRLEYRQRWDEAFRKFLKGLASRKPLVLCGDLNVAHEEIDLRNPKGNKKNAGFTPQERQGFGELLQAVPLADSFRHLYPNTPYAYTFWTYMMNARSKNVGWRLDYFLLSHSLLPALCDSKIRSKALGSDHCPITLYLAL
How it was run: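 qHTS, 1536-well. APE1 + cpd 15 min RT → 50 nM TAMRA/BHQ-2 THF-abasic dsDNA substrate → kinetic fluorescence, 3 reads/60 s; delta(read3−read1) = reaction progress. No-enzyme buffer = negative control.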

[3] = Counterscreen for APE1 Inhibitors: Fluorescent Dye Displacement Validation Assay (AID 1707)
How it was run: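 Counterscreen flags promiscuous DNA binders: compounds displacing ThO from duplex DNA (abasic THF site, 50 nM) reduce 540 nm emission (480 nm excitation). ThO 250 nM final; Tris-HCl pH 7.5 with NaCl, MgCl2 and Tween-20.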

[4] = qHTS for differential inhibitors of proliferation of Plasmodium falciparum line 7G8 (AID 1815);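 also: potency is read from the fitted curve at half-maximal effect; parasite growth measured after three days of incubation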
[5] = qHTS for differential inhibitors of proliferation of Plasmodium falciparum line GB4 (AID 1816); conditions: Potency: Plasmodium falciparum GB4 proliferation inhibition; also: potency is read from the fitted curve at half-maximal effect
[6] = qHTS for differential inhibitors of proliferation of Plasmodium falciparum line 3D7 (AID 1876); also: potency is read from the fitted curve at half-maximal effect
[7] = qHTS for differential inhibitors of proliferation of Plasmodium falciparum line D10 (AID 1877);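 also: potency is read from the fitted curve at half-maximal effect; parasites grown with compound for 72 h before DNA staining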
[8] = qHTS for differential inhibitors of proliferation of Plasmodium falciparum line Dd2 (AID 1882); conditions: Potency: Plasmodium falciparum Dd2 proliferation inhibition; also: potency is read from the fitted curve at half-maximal effect; nearly all actives have a fitted effect of over 65% in size
How it was run: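 SYBR Green DNA fluorescence (ex 485, em 535 nm) after overnight lysis quantifies parasite growth; compound exposure lasted 72 h at 37 C on infected red cells at 2.5% hematocrit, 0.3% parasitemia (final). Artemisinin 0.29 uM and vehicle wells define normalization.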

[9] = qHTS for differential inhibitors of proliferation of Plasmodium falciparum line W2 (AID 1883); conditions: Potency: Plasmodium falciparum W2 proliferation inhibition;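 also: potency is read from the fitted curve at half-maximal effect; parasites grown with compound for 72 h before lysis and staining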
[10] = qHTS for differential inhibitors of proliferation of Plasmodium falciparum line HB3 (AID 1886); conditions: Potency: Plasmodium falciparum HB3 proliferation inhibition;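 also: potency is read from the fitted curve at half-maximal effect; parasites grown with compound for 72 h before SYBR Green readout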
[11] = molecular target: ATP-dependent DNA helicase Q1 (Homo sapiens) (UniProt P46063); assay: qHTS Validation Assay for Inhibitors of RecQ-Like Dna Helicase 1 (RECQ1) (AID 2353)
ATP-dependent DNA helicase Q1 (Homo sapiens), sequence (P46063 whole entry, looked up): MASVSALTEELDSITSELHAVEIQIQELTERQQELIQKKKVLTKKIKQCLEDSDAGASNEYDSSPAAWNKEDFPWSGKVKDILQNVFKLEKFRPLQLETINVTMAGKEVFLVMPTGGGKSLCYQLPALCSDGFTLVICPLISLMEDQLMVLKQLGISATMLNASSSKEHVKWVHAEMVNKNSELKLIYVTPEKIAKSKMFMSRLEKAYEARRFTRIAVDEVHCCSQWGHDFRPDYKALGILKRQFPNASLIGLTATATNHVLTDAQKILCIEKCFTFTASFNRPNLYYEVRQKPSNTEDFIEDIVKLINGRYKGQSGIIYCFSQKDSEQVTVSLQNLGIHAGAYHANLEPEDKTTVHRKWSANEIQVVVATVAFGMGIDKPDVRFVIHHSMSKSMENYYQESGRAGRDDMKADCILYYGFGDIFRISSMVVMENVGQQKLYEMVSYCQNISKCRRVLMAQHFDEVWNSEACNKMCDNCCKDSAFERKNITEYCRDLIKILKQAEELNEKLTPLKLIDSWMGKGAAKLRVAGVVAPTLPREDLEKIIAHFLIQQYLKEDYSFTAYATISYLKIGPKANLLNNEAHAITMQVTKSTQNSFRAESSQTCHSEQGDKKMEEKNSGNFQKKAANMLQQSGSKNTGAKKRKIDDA
How it was run: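 RECQ1T1 50 nM; forked duplex (20 bp + 30-nt ss tails) 200 nM, ATP 2 mM final; pH 8.0, 2 mM MgCl2, 2.5 ug/ml poly(dI-dC); 15 min compound preincubation; discontinuous kinetic read over 2 h at RT.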

[12] = molecular target: M-phase phosphoprotein 8 (Homo sapiens) (UniProt Q99549); assay: qHTS Validation Assay for Inhibitors for MPP8 Chromodomain Interactions with Methylated Histone Tails (AID 488949);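 also: 50 nM MPP8 with 50 nM peptide preformed then compounds added for 30 min; AlphaScreen signal from MPP8 chromodomain bound to biotinylated H3K9me3 peptide; top concentration of the series differs between compounds; nearly all actives have a fitted effect of over 55% in size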
M-phase phosphoprotein 8 (Homo sapiens), sequence (Q99549 whole entry, looked up): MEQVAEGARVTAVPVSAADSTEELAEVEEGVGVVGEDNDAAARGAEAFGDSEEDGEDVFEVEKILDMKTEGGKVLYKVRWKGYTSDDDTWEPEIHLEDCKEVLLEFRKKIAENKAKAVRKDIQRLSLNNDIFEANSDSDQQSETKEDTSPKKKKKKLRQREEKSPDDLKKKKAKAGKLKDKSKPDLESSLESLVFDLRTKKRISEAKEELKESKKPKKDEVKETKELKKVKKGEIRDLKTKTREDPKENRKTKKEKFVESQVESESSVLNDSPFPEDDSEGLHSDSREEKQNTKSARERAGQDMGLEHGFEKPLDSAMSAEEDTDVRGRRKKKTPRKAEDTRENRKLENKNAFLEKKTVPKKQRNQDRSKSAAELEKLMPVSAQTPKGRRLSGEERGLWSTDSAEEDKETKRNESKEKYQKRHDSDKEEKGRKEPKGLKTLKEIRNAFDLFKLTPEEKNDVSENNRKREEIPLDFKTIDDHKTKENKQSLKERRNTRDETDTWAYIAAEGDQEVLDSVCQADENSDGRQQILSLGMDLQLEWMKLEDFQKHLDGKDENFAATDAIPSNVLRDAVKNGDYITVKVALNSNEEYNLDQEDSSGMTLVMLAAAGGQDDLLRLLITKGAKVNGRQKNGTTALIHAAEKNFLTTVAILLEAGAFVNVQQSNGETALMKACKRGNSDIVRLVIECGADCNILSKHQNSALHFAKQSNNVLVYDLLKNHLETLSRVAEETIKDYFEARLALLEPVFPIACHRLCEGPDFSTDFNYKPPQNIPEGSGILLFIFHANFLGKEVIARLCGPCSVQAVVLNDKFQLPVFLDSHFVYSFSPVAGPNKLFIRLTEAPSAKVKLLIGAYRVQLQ
How it was run: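 50 nM MPP8 + 50 nM b-H3K9me3 peptide, PBS pH 7.4/0.01% Tween-20, 30 min RT; + cpd 30 min RT; + AlphaScreen donor/Ni-chelate acceptor beads 10 ug/mL final, 30 min dark; luminescence read.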

[13] = molecular target: Thyrotropin receptor (Homo sapiens) (UniProt P16473); assay: qHTS Assay for Antagonists of the Thyroid Stimulating Hormone Receptor (AID 488980)
Thyrotropin receptor (Homo sapiens), sequence (P16473 whole entry, looked up): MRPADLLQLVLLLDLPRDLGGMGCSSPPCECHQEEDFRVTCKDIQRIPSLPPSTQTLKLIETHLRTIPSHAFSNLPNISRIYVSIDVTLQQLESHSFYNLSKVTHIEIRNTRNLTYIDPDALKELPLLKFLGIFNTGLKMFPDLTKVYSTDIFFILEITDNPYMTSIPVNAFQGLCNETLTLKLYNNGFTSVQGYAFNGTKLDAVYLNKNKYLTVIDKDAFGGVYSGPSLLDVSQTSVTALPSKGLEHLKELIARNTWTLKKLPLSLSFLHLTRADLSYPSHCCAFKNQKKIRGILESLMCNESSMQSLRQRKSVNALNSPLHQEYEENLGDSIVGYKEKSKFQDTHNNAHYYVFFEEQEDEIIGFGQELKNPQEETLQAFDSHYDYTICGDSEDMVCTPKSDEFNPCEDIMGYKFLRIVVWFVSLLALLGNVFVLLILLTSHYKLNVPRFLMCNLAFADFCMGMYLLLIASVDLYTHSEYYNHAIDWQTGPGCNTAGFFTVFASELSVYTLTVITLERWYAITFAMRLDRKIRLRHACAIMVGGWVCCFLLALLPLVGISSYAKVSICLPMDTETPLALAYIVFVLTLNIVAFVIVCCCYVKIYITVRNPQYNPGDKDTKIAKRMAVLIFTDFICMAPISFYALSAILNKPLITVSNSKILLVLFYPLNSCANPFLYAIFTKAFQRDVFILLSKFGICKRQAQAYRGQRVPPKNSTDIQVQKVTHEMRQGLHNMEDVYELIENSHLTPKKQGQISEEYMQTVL
How it was run: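 Readout is cAMP by HTRF competition between cellular cAMP and cAMP-d2 for a cryptate-labelled antibody. Antagonism was assessed in TSHR-transfected HEK293 cells stimulated with 4 nM TSH (EC80, final) in the presence of RO 20-1724.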

[14] = molecular target: ATP-dependent 6-phosphofructokinase (Trypanosoma brucei brucei) (UniProt O15648); assay: qHTS Assay to Find Inhibitors of T. brucei phosphofructokinase: hit validation (AID 492961);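 also: luminescence reports ADP formed as PFK phosphorylates fructose-6-phosphate with ATP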
ATP-dependent 6-phosphofructokinase (Trypanosoma brucei brucei), sequence (O15648 whole entry, looked up): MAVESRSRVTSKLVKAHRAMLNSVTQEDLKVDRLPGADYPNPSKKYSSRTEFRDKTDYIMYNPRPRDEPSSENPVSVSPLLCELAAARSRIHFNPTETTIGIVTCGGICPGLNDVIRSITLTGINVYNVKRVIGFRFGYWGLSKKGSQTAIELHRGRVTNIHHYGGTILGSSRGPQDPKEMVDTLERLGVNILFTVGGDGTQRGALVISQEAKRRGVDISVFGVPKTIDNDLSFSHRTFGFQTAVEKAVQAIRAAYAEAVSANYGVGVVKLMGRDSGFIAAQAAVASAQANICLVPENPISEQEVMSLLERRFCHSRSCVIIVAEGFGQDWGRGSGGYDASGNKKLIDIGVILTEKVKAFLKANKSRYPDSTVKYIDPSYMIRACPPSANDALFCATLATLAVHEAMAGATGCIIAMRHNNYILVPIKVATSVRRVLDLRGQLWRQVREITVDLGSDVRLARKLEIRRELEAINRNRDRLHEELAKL
How it was run: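 ADP-Glo luminescence read-out of ADP formed by 1.25 nM PFK from 0.1 mM ATP and 0.5 mM F6P (TEA pH 8.0, 45 min, RT). Compounds titrated; activity normalized to no-enzyme and full-enzyme controls.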

[15] = molecular target: Galactokinase (Homo sapiens) (UniProt P51570); assay: qHTS Validation Assay for Inhibitors of Human Galactokinase (GALK) (AID 493189)
Galactokinase (Homo sapiens), sequence (P51570 whole entry, looked up): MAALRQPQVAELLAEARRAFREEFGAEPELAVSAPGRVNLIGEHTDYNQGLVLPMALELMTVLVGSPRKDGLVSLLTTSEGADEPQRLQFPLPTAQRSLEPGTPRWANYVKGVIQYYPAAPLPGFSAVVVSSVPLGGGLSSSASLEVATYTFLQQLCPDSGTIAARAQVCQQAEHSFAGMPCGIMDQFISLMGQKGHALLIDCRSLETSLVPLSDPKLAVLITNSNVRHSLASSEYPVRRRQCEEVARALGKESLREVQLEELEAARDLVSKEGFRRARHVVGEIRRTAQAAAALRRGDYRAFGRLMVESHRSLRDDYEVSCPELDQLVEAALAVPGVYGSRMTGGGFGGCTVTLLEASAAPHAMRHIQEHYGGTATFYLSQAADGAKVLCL
How it was run: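 5 nM GALK / 100 uM galactose / 35 uM ATP, 20 mM HEPES pH8.0, 5 mM MgCl2, 60 mM NaCl, 1 mM DTT, 0.01% BSA (final). RT 1 h; Kinase-Glo Plus luminescence.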

[16] = Validation screen for small molecules that induce DNA re-replication in SW480 colon adenocarcinoma cells (AID 504364)
How it was run: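 Image-based qHTS: compounds were incubated with SW480 cells for 48 hr, nuclei stained with Hoechst, and per-nucleus fluorescence intensity scanned to flag cells with excess DNA content.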

[17] = molecular target: Luciferin 4-monooxygenase (Photinus pyralis) (UniProt P08659); assay: Biochemical firefly luciferase enzyme assay for NPC (AID 624030);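 also: purified P. pyralis luciferase at 10 nM with luciferin and ATP substrate; nearly all actives have a fitted effect of over 70% in size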
Luciferin 4-monooxygenase (Photinus pyralis), sequence (P08659 whole entry, looked up): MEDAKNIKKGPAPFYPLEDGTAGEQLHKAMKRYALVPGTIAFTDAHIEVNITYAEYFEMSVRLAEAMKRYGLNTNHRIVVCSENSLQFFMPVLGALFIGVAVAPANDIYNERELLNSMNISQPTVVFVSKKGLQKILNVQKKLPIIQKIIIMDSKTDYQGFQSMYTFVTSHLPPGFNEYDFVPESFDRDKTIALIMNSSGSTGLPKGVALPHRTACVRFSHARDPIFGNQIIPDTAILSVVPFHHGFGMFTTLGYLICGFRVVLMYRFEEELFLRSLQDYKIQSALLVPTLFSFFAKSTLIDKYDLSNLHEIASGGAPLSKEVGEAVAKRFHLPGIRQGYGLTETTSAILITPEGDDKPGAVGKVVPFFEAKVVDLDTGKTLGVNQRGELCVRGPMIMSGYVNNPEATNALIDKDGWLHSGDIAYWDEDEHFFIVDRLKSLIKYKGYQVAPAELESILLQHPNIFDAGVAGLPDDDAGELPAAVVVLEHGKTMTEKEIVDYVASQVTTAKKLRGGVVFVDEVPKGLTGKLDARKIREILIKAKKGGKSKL
How it was run: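 Direct inhibition of firefly luciferase enzyme (10 nM final, 50 mM Tris Acetate) assessed by luminescence within 5 minutes. Percent activity scaled between DMSO and PTC124 positive control, with concentration-effect curves classified by fit quality and response.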

[18] = S16 Schwann cell PMP22 intronic element firefly luciferase assay (AID 624032); also: potency is read from the fitted curve at half-maximal effect; nearly all actives have a fitted effect of over 30% in size
How it was run: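 Luciferase reporter of PMP22 intronic-element expression in stably transfected S16 rat Schwann cells, read by ONE-Glo luminescence after 24 h compound exposure at 37 C. Activity scaled between DMSO (0%) and positive-control PTC124; concentration-effect curves quality-classified.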

[19] = tested on: 7G8; assay: qHTS profiling for inhibitors of Plasmodium falciparum proliferation (AID 504749); also: nearly all actives have a fitted effect of over 60% in size; also: potency is read from the fitted curve at half-maximal effect; conditions: P. falciparum in erythrocytes, SYBR Green DNA, 72 h; series mostly up to 28.7 µM
How it was run: (§1)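 SYBR Green fluorescence of parasite DNA, read after lysis and overnight dark incubation, measured growth over 72 h in erythrocyte culture at 0.3% parasitemia and 2.5% hematocrit. Data normalised to DMSO and 0.29 uM artemisinin, with plate-drift correction.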

[20] = tested on: AA1029; assay: as above; conditions: P. falciparum in erythrocytes, SYBR Green DNA, 72 h; series mostly up to 28.7 µM
How it was run: as §1

[21] = tested on: ATS95; assay: as above; conditions: P. falciparum in erythrocytes, SYBR Green DNA, 72 h; series mostly up to 28.7 µM
How it was run: as §1

[22] = tested on: C2A; assay: as above; conditions: P. falciparum in erythrocytes, SYBR Green DNA, 72 h; series mostly up to 28.7 µM
How it was run: as §1

[23] = tested on: CP191; assay: as above; conditions: P. falciparum in erythrocytes, SYBR Green DNA, 72 h; series mostly up to 28.7 µM
How it was run: as §1

[24] = tested on: CP215; assay: as above; conditions: P. falciparum in erythrocytes, SYBR Green DNA, 72 h; series mostly up to 28.7 µM
How it was run: as §1

[25] = tested on: CP217; assay: as above; conditions: P. falciparum in erythrocytes, SYBR Green DNA, 72 h; series mostly up to 28.7 µM
How it was run: as §1

[26] = tested on: CP237; assay: as above; conditions: P. falciparum in erythrocytes, SYBR Green DNA, 72 h; series mostly up to 28.7 µM
How it was run: as §1

[27] = tested on: CP252; assay: as above; conditions: P. falciparum in erythrocytes, SYBR Green DNA, 72 h; series mostly up to 28.7 µM
How it was run: as §1

[28] = tested on: CP286; assay: as above; conditions: P. falciparum in erythrocytes, SYBR Green DNA, 72 h; series mostly up to 28.7 µM
How it was run: as §1

[29] = tested on: CP305; assay: as above; conditions: P. falciparum in erythrocytes, SYBR Green DNA, 72 h; series mostly up to 28.7 µM
How it was run: as §1

[30] = tested on: CP315; assay: as above; conditions: P. falciparum in erythrocytes, SYBR Green DNA, 72 h; series mostly up to 28.7 µM
How it was run: as §1

[31] = tested on: CP329; assay: as above; conditions: P. falciparum in erythrocytes, SYBR Green DNA, 72 h; series mostly up to 28.7 µM
How it was run: as §1

[32] = tested on: CP335; assay: as above; conditions: P. falciparum in erythrocytes, SYBR Green DNA, 72 h; series mostly up to 28.7 µM
How it was run: as §1

[33] = tested on: DIV14; assay: as above; conditions: P. falciparum in erythrocytes, SYBR Green DNA, 72 h; series mostly up to 28.7 µM
How it was run: as §1

[34] = tested on: DIV17; assay: as above; conditions: P. falciparum in erythrocytes, SYBR Green DNA, 72 h; series mostly up to 28.7 µM
How it was run: as §1

[35] = tested on: Dd2; assay: as above; conditions: P. falciparum in erythrocytes, SYBR Green DNA, 72 h; series mostly up to 28.7 µM
How it was run: as §1

[36] = tested on: ECU; assay: as above; conditions: P. falciparum in erythrocytes, SYBR Green DNA, 72 h; series mostly up to 28.7 µM
How it was run: as §1

[37] = tested on: GB4; assay: as above; conditions: P. falciparum in erythrocytes, SYBR Green DNA, 72 h; series mostly up to 28.7 µM
How it was run: as §1

[38] = tested on: ICS; assay: as above; conditions: P. falciparum in erythrocytes, SYBR Green DNA, 72 h; series mostly up to 28.7 µM
How it was run: as §1

[39] = tested on: JCK; assay: as above; conditions: P. falciparum in erythrocytes, SYBR Green DNA, 72 h; series mostly up to 28.7 µM
How it was run: as §1

[40] = tested on: P93_24; assay: as above; conditions: P. falciparum in erythrocytes, SYBR Green DNA, 72 h; series mostly up to 28.7 µM
How it was run: as §1

[41] = tested on: PC49; assay: as above; conditions: P. falciparum in erythrocytes, SYBR Green DNA, 72 h; series mostly up to 28.7 µM
How it was run: as §1

[42] = tested on: SC27B; assay: as above; conditions: P. falciparum in erythrocytes, SYBR Green DNA, 72 h; series mostly up to 28.7 µM
How it was run: as §1

[43] = tested on: TAB165; assay: as above; conditions: P. falciparum in erythrocytes, SYBR Green DNA, 72 h; series mostly up to 28.7 µM
How it was run: as §1

[44] = tested on: W2; assay: as above; conditions: P. falciparum in erythrocytes, SYBR Green DNA, 72 h; series mostly up to 28.7 µM
How it was run: as §1

Measured: Potency

CC(C)(C)[C@]1(O)CCN2CC3c4ccccc4CCc4cccc(c43)[C@@H]2C1 (some centres undefined)
inactive: [1] | [2] | [3] | [11] | [12] | [13] | [14] | [15] | [16] | [17] | [24] | [29] | [30] | [31] | [39] | [41]
active: [4] 5.62 µM and 5.01 µM | [5] 6.31 µM and 5.01 µM | [6] 6.31 µM and 3.55 µM | [7] 12.6 µM and 11.2 µM | [8] 7.08 µM and 14.1 µM | [9] 2.82 µM and 2.24 µM | [10] 12.6 µM and 6.31 µM | [18] 36.1 µM | [19] 11.2 µM | [20] 7.94 µM | [21] 10 µM | [22] 11.2 µM | [23] 8.91 µM | [25] 8.91 µM | [26] 11.2 µM | [27] 10 µM | [28] 8.91 µM | [32] 10.7 µM | [33] 10.7 µM | [34] 15.1 µM | [35] 10 µM | [36] 14.1 µM | [37] 9.53 µM | [38] 10 µM | [40] 11.2 µM | [42] 7.94 µM | [43] 11.2 µM | [44] 5.36 µM
